Screening data from PubChem BioAssay.
An excerpt weighted towards active compounds, which were near 4.2% of everything screened.
NLRP3 yeast inh – NALP3 inhibition in yeast; Yeast reconstituted NLRP3/ASC/caspase-1, beta-gal luminescence, 24 h; inhibition, % at 10 µM; 330,000 tested, 0.39% active; AID 2825;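 active = inhibition of 50% or more; inactive = inhibition below 50%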;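 also: plate controls were induced DMSO wells for no effect and uninduced yeast grown without galactose for full effect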
tim10-1 inh – tim10-1 yeast growth inhibition. S. cerevisiae tim10-1 ts strain growth, BacTiter-Glo, 24 h. inhibition, % at 20 µM. 330,000 tested, 2.2% active;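 active = inhibition of at least 40%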;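 also: mutant grown at 25 °C; 0% = DMSO wells with yeast and 100% = wells holding no yeast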
V-ATPase pH – yeast V-ATPase proton transport regulation by pHLuorin. 350,000 tested, 0.37% active. S. cerevisiae, pHLuorin cytosolic pH fluorescence. response, % at 10 µM; in the data active = response mostly above about 7.3%, no sharp cut-off; inactive = mostly below about 5.4%; also: actives read high
tim23-1 inh – growth inhibitors of tim23-1 mutant yeast. S. cerevisiae tim23-1 growth, BacTiter-Glo luminescence, 24 h. inhibition, % at 20 µM. 330,000 tested, 1.3% active. AID 463212;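 active = growth inhibition of the mutant yeast at or above 50%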;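 also: temperature-sensitive mutant grown at 25 °C; plate controls were DMSO-treated mutant yeast for no effect and medium wells lacking yeast for full effect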
NALP1 inh – inhibitors of NALP1 inflammasome in yeast; S. cerevisiae NALP1/ASC/caspase-1 growth, X-gal OD620, 72 h; inhibition, % at 10 µM; AID 2071; 280,000 tested, 0.61% active; in the data active = inhibition mostly above about 24%, no sharp cut-off; inactive = mostly below about 32%
TIM10 inh – growth inhibitors of TIM10 yeast strain; S. cerevisiae TIM10 strain growth, BacTiter-Glo luminescence, 24 h; inhibition, % at 10 µM; 330,000 tested, 1.4% active; AID 463195;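 active = inhibition of 40% or more at the single tested concentration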;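 also: wild-type TIM10 isogenic control strain grown at permissive 25 °C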
tim23-1 confirm – tim23-1 yeast growth inhibition, confirmed; shares compounds with tim23-1 inh; S. cerevisiae tim23-1 growth, BacTiter-Glo luminescence, 24 h; inhibition, % at 20 µM; 4,400 tested, 83% active; AID 463218;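 active = inhibition above about 39% in either of two replicate wells at 20 µM, limit read from the data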;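 also: temperature-sensitive tim23-1 mutant grown at 25 °C; 0% = DMSO wells with yeast and 100% = medium wells without yeast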
* = called active by the depositor; x = no result given.

SMILES	NLRP3 yeast inh	tim10-1 inh	V-ATPase pH	tim23-1 inh	NALP1 inh	TIM10 inh	tim23-1 confirm
CC1CCCN(S(=O)(=O)c2ccc(S(=O)(=O)N3CCCC3)cc2)C1 (stereo not drawn)	5.6	-25.8	-0.2	-9.9	6.1	6.1	x
CC(NC(=O)COC(=O)c1ccccc1SCC(=O)N1CCCC1)c1ccccc1 (stereo not drawn)	19.4	6.0	2.3	20.3	x	-4.3	x
Cc1cccc(N2C(=O)/C(=C/c3cccnc3)SC2=S)c1	1.6	38.0	-1.3	58.0*	-14.9	11.0	54.4*
CC1CCCN(S(=O)(=O)c2ccc3[nH]c4c(c3c2)CCCC4)C1 (stereo not drawn)	13.0	32.0	-6.4	55.9*	14.9	33.0	56.4*
COC(=O)c1cccc(-c2ccc(C(c3c(C)[nH][nH]c3=O)c3c(C)[nH][nH]c3=O)o2)c1	0.0	33.4	-0.9	50.7*	-2.6	5.3	49.3*
C=CC[C@H](CC(=O)NCCO)C(=O)NC[C@@H](OC(=O)[C@H](CC=C)CC(=O)OC(C)(C)C)c1ccccc1	1.5	-6.3	-2.1	-1.8	x	5.8	x
CCn1c2ccc(F)cc2c2nnc(SCCN3CCCCC3)nc21	26.5	10.7	1.2	5.5	20.5	2.7	x
CCCc1nc2c(sc3nc4c(cc32)COC(C)(C)C4)c(=O)n1CCN(CC)CC	2.2	0.3	0.1	11.6	1.1	-8.2	x
Cc1nc2cc(C(=O)OCC(=O)Nc3cccc(Cl)c3)ccc2n1-c1ccccc1	-1.5	11.9	-0.9	52.9*	31.7	15.6	30.0
CC1c2[nH]c3ccccc3c2CCN1C(=O)Nc1ccccc1 (stereo not drawn)	11.6	10.1	1.3	63.9*	17.6	23.6	50.1*
O=C(N/N=C/C(Cl)=C/c1ccccc1)c1ccco1	49.7	-49.2	-1.6	63.7*	15.3	-22.1	7.3
O=C(NC1=NCCS1)c1cccc(S(=O)(=O)N2CCOCC2)c1	4.0	-7.9	3.5	3.5	x	5.0	x
COC(=O)Sc1nnc(-c2ccc(Br)cc2)o1	-6.2	9.6	x	60.1*	36.1	21.7	52.4*
CC(C)NC(=S)N/N=C/C1=CCC2CC1C2(C)C (stereo not drawn)	10.2	22.7	0.2	55.9*	13.1	29.1	28.1
Nc1ccc(C(=O)Nc2nc3ccccc3s2)cc1	30.1	2.5	4.2	50.6*	51.4	11.5	44.3*
Cc1ccc2c(c1)C(=O)C(=O)N2Cc1ccc(Br)cc1	30.4	36.0	-6.3	68.1*	x	39.3	1.2
Nc1nc(-c2ccc3c(c2)NC(=O)CO3)cs1	20.0	5.9	-1.7	5.8	2.1	14.3	x
CCOC(=O)c1cccc(NC(=O)CCc2ccccc2)c1	6.0	20.8	-0.9	61.2*	9.1	9.0	25.6
O=C(Nc1ccc2c(c1)oc1ccccc12)c1ccc(Br)o1	22.0	-12.3	-0.6	52.2*	29.0	28.1	38.2
COc1ccccc1C(=O)Nc1nc2ccccc2s1	35.8	34.8	0.4	58.3*	20.6	34.6	48.3*
Cc1c(O)c(CN2CCCC2)cc2c3c(c(=O)oc12)CCC3	-0.2	20.2	-1.4	53.4*	20.8	9.0	35.5
COc1ccc(N(CC(=O)N/N=C/c2ccc(OC)cc2OC)S(=O)(=O)c2ccccc2)cc1	5.2	24.8	0.9	16.2	6.4	10.7	x
Cc1ccc(C(=O)Nc2ncc([N+](=O)[O-])s2)cc1	x	x	0.3	x	21.9	x	x
O=C(CCNC(=O)c1ccc(Br)cc1)NNC(=O)COc1ccccc1F	2.6	-3.2	0.0	-4.7	x	-1.2	x
O=[N+]([O-])c1cccc(/C=N/n2c(C3CCCCC3)n[nH]c2=S)c1	28.9	26.0	-0.1	26.2	18.1	15.8	x
SMILES	NLRP3 yeast inh	tim10-1 inh	V-ATPase pH	tim23-1 inh	NALP1 inh	TIM10 inh	tim23-1 confirm
Cc1ccc(-c2nnc(OCc3nc4ccccc4n3C)c3ccccc23)cc1	0.0	34.1	5.4	52.1*	x	27.5	50.5*
Cc1nc(NS(=O)(=O)c2ccccc2C)c2c3c(sc2n1)CCC3	34.7	31.7	x	52.7*	27.1	19.8	51.0*
CCOc1ccccc1C(=O)Oc1ccc2ccc(=O)oc2c1	5.0	5.1	-0.1	68.3*	-4.3	32.1	47.1*
COC(=O)CC1COc2ccccc2N1C(=O)c1ccc(C(C)(C)C)cc1 (stereo not drawn)	1.5	21.3	0.0	52.7*	-8.3	24.7	37.9
O=C1NN=C(c2ccc(Cl)cc2)CC1c1cccc(Br)c1 (stereo not drawn)	10.0	36.1	-1.1	53.2*	13.6	12.0	59.4*
COc1cccc(CNn2c(-c3cccc(C)c3)nc3ccccc3c2=O)c1O	0.5	28.1	0.3	56.9*	1.9	19.9	44.5*
Cc1ccc(/C=N/n2c(C3CCCCC3)n[nH]c2=S)cc1	30.4	25.2	2.2	57.4*	-2.6	16.2	38.7
Cc1nn(-c2ccccc2)c(C)c1-c1nnc(-c2c(C)nn(-c3ccccc3)c2C)o1	-11.7	-12.7	-2.1	-7.7	-3.8	-23.8	x
O=C(COc1ccc([N+](=O)[O-])cc1)NNC(=O)c1cccs1	-1.6	10.0	1.3	7.3	8.1	-3.1	x
Cc1ccc2c(c1)-c1c(cnn1CC(=O)O)CO2	9.4	-22.6	8.2	-5.4	-9.1	-6.1	x
Cc1cccc(OCCC(=O)Nc2ccc(Cl)cc2F)c1	24.7	-7.8	-1.7	19.6	11.1	-5.0	x
Oc1ccccc1/C=N/NC(=S)NC1CC2CCC1C2 (stereo not drawn)	14.5	27.7	1.4	66.5*	23.8	4.7	36.7
O=C(NC(=S)NC1CCCC1)c1ccccc1	-2.1	29.1	-1.8	57.8*	16.5	8.6	46.4*
COc1ccc(C2CC(=O)Oc3c(C(C)C)ccc(C)c32)cc1 (stereo not drawn)	x	21.2	-1.7	54.2*	x	-1.8	41.5*
O=[N+]([O-])c1ccc(Nc2nc(NCCO)nc(N3CCCC3)n2)cc1	22.6	36.8	1.3	7.5	13.1	6.3	x
CCN(CC)CCNC(=S)NC(=O)c1cn(-c2ccccc2)nc1-c1ccc(OC)cc1	11.2	0.5	1.3	0.0	1.1	-6.8	x
Cc1ccc(NC(=O)CN(C)S(=O)(=O)c2cccc3cccnc23)cc1	7.5	28.6	0.8	25.4	-17.3	11.3	x
COc1ccc(C(=O)Nc2nc3ccccc3s2)c(OC)c1	37.4	33.2	-0.2	62.6*	x	20.3	74.8*
CCOC(=O)c1cccc(NC(=O)c2cc3ccccc3o2)c1	35.3	23.3	1.2	57.9*	-2.4	27.1	51.9*
CC(C)CCSc1nc(N2CCOCC2)c2c(c1C#N)CC(C)(C)OC2	-5.7	7.9	-2.2	60.2*	-0.3	0.0	19.9
COc1ccc(N2C(=O)CC(NCc3cccs3)C2=O)cc1 (stereo not drawn)	1.8	-3.8	5.0	54.6*	-30.8	1.1	12.9
CCOC(=O)C1CCN(C(=O)c2cc3cc4ccc(C)cc4nc3o2)CC1	6.0	15.9	-52.5	58.2*	12.8	21.4	58.7*
CCS(=O)(=O)N1Cc2ccccc2CC1C(=O)Nc1ccc(OC)c(OC)c1 (stereo not drawn)	7.7	-12.2	2.8	8.2	8.4	13.9	x
CCOC(=O)c1cccc(OS(=O)(=O)Cc2ccccc2)c1	21.3	14.3	-1.7	25.5	x	15.5	x
COc1ccc(CCNC(=O)[C@H](C)NC(=O)N2CCn3c2nc2ccccc23)cc1OC	7.3	7.4	6.1	-9.8	-2.3	-4.5	x
CC1=NOC(=O)/C1=C\c1ccc(-c2ccc(Cl)c(C(=O)O)c2)o1	4.9	7.0	-2.2	15.8	11.7	-9.8	x
